Columns and labels:
Conditions in all cases: concentration: 1 μM, replicates: in singlicate; n = 1
GRK3 = system: T1, GRK3
T1 construct: gene ADRBK2

GRK4 = system: GRK4
GRK7 = system: GRK7
GSK3A = system: GSK3A
GSK3B = system: GSK3B
HASPIN = system: T2, HASPIN
T2 construct: gene GSG2

HCK = system: HCK
HIPK1 = system: HIPK1
HIPK2 = system: HIPK2
HIPK3 = system: HIPK3
HIPK4 = system: HIPK4
HPK1 = system: HPK1
HUNK = system: HUNK
ICK = system: ICK
IGF1R = system: IGF1R
IKK-alpha = system: T3, IKK-alpha
T3 construct: gene CHUK

IKK-beta = system: T4, IKK-beta
T4 construct: gene IKBKB

IKK-epsilon = system: T5, IKK-epsilon
T5 construct: gene IKBKE

INSRR = system: INSRR
INSR = system: INSR
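Further: KINOMEscan kinase panel screen.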

**Q.** Which “%Inh” value (GRK3) does the source give for CCc1ccc(-c2ccc3c(c2)-c2n[nH]cc2S(=O)(=O)N3C)cc1 here?
**A.** The value was 0%.

**Q.** And the “%Inh” value (GRK4)?
**A.** The value was 0%.

**Q.** What about the “%Inh” value (GRK7) of the same compound?
**A.** The value was 0%.

**Q.** And the “%Inh” value (GSK3A)?
**A.** Its value is 35%.

**Q.** And the “%Inh” value (GSK3B)?
**A.** The value was 0%.

**Q.** And the “%Inh” value (HASPIN)?
**A.** The value was 4%.

**Q.** What about the “%Inh” value (HCK) of the same compound?
**A.** Its value is 16%.

**Q.** What about the “%Inh” value (HIPK1) of the same compound?
**A.** Its value is 0%.

**Q.** What about the “%Inh” value (HIPK2) of the same compound?
**A.** The value was 0%.

**Q.** And the “%Inh” value (HIPK3)?
**A.** Its value is 0%.

**Q.** What about the “%Inh” value (HIPK4) of the same compound?
**A.** Its value is 23%.

**Q.** And the “%Inh” value (HPK1)?
**A.** Its value is 16%.

**Q.** And the “%Inh” value (HUNK)?
**A.** Its value is 34%.

**Q.** What about the “%Inh” value (ICK) of the same compound?
**A.** Its value is 0%.

**Q.** And the “%Inh” value (IGF1R)?
**A.** Its value is 0%.

**Q.** What about the “%Inh” value (IKK-alpha) of the same compound?
**A.** Its value is 0%.

**Q.** And the “%Inh” value (IKK-beta)?
**A.** The value was 0%.

**Q.** And the “%Inh” value (IKK-epsilon)?
**A.** The value was 0%.

**Q.** And the “%Inh” value (INSRR)?
**A.** Its value is 0%.

**Q.** What about the “%Inh” value (INSR) of the same compound?
**A.** Its value is 0%.

**Q.** Which “%Inh” value (GRK3) does the source give for COc1ccc(Nc2nccc(N3CCC(NC(=O)C(C)c4ccc(Cl)cc4)C3)n2)cc1 (stereo not shown) [GSK1379735] here?
**A.** The value was 20%.

**Q.** What about the “%Inh” value (GRK4) of the same compound?
**A.** The value was 31%.

**Q.** What about the “%Inh” value (GRK7) of the same compound?
**A.** The value was 0%.

**Q.** What about the “%Inh” value (GSK3A) of the same compound?
**A.** Its value is 34%.

**Q.** And the “%Inh” value (GSK3B)?
**A.** The value was 0%.

**Q.** What about the “%Inh” value (HASPIN) of the same compound?
**A.** Its value is 13%.

**Q.** What about the “%Inh” value (HCK) of the same compound?
**A.** Its value is 0%.

**Q.** What about the “%Inh” value (HIPK1) of the same compound?
**A.** Its value is 0%.

**Q.** And the “%Inh” value (HIPK2)?
**A.** The value was 0%.

**Q.** What about the “%Inh” value (HIPK3) of the same compound?
**A.** The value was 4%.

**Q.** What about the “%Inh” value (HIPK4) of the same compound?
**A.** Its value is 9%.

**Q.** And the “%Inh” value (HPK1)?
**A.** The value was 51%.

**Q.** What about the “%Inh” value (HUNK) of the same compound?
**A.** Its value is 0%.

**Q.** What about the “%Inh” value (ICK) of the same compound?
**A.** Its value is 18%.

**Q.** What about the “%Inh” value (IGF1R) of the same compound?
**A.** Its value is 0%.

**Q.** And the “%Inh” value (IKK-alpha)?
**A.** Its value is 0%.

**Q.** And the “%Inh” value (IKK-beta)?
**A.** The value was 0%.

**Q.** And the “%Inh” value (IKK-epsilon)?
**A.** The value was 0%.

**Q.** And the “%Inh” value (INSRR)?
**A.** Its value is 28%.

**Q.** What about the “%Inh” value (INSR) of the same compound?
**A.** Its value is 11%.

**Q.** Which results are given for Fc1ccc(-c2nn3cccc(F)c3c2-c2ccncc2)cc1 [GW475620]?
**A.** %Inh (GRK3): 0%; %Inh (GRK4): 26%; %Inh (GRK7): 0%; %Inh (GSK3A): 0%; %Inh (GSK3B): 11%; %Inh (HASPIN): 5%; %Inh (HCK): 15%; %Inh (HIPK1): 0%; %Inh (HIPK2): 0%; %Inh (HIPK3): 4%; %Inh (HIPK4): 22%; %Inh (HPK1): 0%; %Inh (HUNK): 0%; %Inh (ICK): 0%; %Inh (IGF1R): 47%; %Inh (IKK-alpha): 0%; %Inh (IKK-beta): 0%; %Inh (IKK-epsilon): 14%; %Inh (INSRR): 0%; %Inh (INSR): 13%

**Q.** How did the “%Inh” value (GRK3) turn out when COc1ccc(-c2coc3ccc(-c4nnc(C)o4)cc23)cc1 was run?
**A.** Its value is 0%.

**Q.** And the “%Inh” value (GRK4)?
**A.** Its value is 0%.

**Q.** What about the “%Inh” value (GRK7) of the same compound?
**A.** Its value is 0%.

**Q.** What about the “%Inh” value (GSK3A) of the same compound?
**A.** The value was 11%.

**Q.** And the “%Inh” value (GSK3B)?
**A.** The value was 0%.

**Q.** And the “%Inh” value (HASPIN)?
**A.** Its value is 18%.

**Q.** What about the “%Inh” value (HCK) of the same compound?
**A.** Its value is 0%.

**Q.** And the “%Inh” value (HIPK1)?
**A.** Its value is 37%.

**Q.** What about the “%Inh” value (HIPK2) of the same compound?
**A.** Its value is 0%.

**Q.** What about the “%Inh” value (HIPK3) of the same compound?
**A.** The value was 0%.

**Q.** And the “%Inh” value (HIPK4)?
**A.** The value was 8%.

**Q.** What about the “%Inh” value (HPK1) of the same compound?
**A.** The value was 0%.

**Q.** What about the “%Inh” value (HUNK) of the same compound?
**A.** The value was 0%.

**Q.** And the “%Inh” value (ICK)?
**A.** The value was 0%.

**Q.** And the “%Inh” value (IGF1R)?
**A.** The value was 12%.

**Q.** And the “%Inh” value (IKK-alpha)?
**A.** The value was 0%.

**Q.** And the “%Inh” value (IKK-beta)?
**A.** Its value is 0%.

**Q.** And the “%Inh” value (IKK-epsilon)?
**A.** Its value is 0%.

**Q.** What about the “%Inh” value (INSRR) of the same compound?
**A.** Its value is 0%.

**Q.** What about the “%Inh” value (INSR) of the same compound?
**A.** The value was 14%.

**Q.** Which “%Inh” value (GRK3) does the source give for Cc1ccccc1-c1cc(-c2c[nH]nc2-c2ccccn2)ccn1 [GW680061] here?
**A.** The value was 37%.

**Q.** And the “%Inh” value (GRK4)?
**A.** Its value is 0%.

**Q.** And the “%Inh” value (GRK7)?
**A.** The value was 0%.

**Q.** And the “%Inh” value (GSK3A)?
**A.** Its value is 0%.

**Q.** What about the “%Inh” value (GSK3B) of the same compound?
**A.** The value was 1%.

**Q.** What about the “%Inh” value (HASPIN) of the same compound?
**A.** The value was 0%.

**Q.** And the “%Inh” value (HCK)?
**A.** Its value is 0%.

**Q.** What about the “%Inh” value (HIPK1) of the same compound?
**A.** Its value is 4%.

**Q.** And the “%Inh” value (HIPK2)?
**A.** The value was 0%.

**Q.** And the “%Inh” value (HIPK3)?
**A.** The value was 10%.

**Q.** What about the “%Inh” value (HIPK4) of the same compound?
**A.** Its value is 0%.

**Q.** And the “%Inh” value (HPK1)?
**A.** The value was 32%.

**Q.** And the “%Inh” value (HUNK)?
**A.** The value was 27%.

**Q.** And the “%Inh” value (ICK)?
**A.** Its value is 0%.

**Q.** And the “%Inh” value (IGF1R)?
**A.** The value was 2%.

**Q.** And the “%Inh” value (IKK-alpha)?
**A.** The value was 46%.

**Q.** What about the “%Inh” value (IKK-beta) of the same compound?
**A.** Its value is 38%.

**Q.** And the “%Inh” value (IKK-epsilon)?
**A.** The value was 0%.

**Q.** And the “%Inh” value (INSRR)?
**A.** The value was 0%.

**Q.** And the “%Inh” value (INSR)?
**A.** The value was 28%.
